Screening data from PubChem.
Only some compounds are listed: those with a hit (about 1.8% of all), similar ones and a draw of the others.
Pin1 inhibitor = inhibitors of human Pin1; Pin1 FP peptide displacement, HiFluor488, 10 min; Potency, µM (highest dose often 115 µM), usual class: inhibitors; 390,000 tested, 0.009% active; active = well fitted inhibition curve with a large enough effect in the polarisation, with a control signal flat, not every such curve was filed as active; inconclusive = small, poorly fitted or top-dose-only effect, or effect the other way, or a change in a side signal; inactive = no such curve, though single readings can be large or run the other way; the % refers to the polarisation
Target sequence (Q13526 whole entry, looked up): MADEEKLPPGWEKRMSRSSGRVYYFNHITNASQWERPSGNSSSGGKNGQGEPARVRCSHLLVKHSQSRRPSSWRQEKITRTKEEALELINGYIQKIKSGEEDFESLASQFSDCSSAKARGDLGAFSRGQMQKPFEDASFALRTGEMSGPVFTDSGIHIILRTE
HEK293 tox = cytotoxicity in counter-screen for GLP-1R inverse agonists; HEK293 cAMP-luciferase reporter cells, luminescence, 24 h; Potency, µM (series often up to 38.3 µM), hits mostly inhibitors; 410,000 tested, 0.13% active; AID 624418;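 also: loss of luciferase light is scored as toxicity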
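Luminescence readout: signal drop marks cytotoxicity. Plated cells grew 12 h at 37 °C, 5% CO2, received 23 nL compound for 24 h, then got luciferase reagent, read after 12 min at RT.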
GLP1R ag = activates the human GLP-1 receptor; 380,000 tested, 0.007% active; AID 624172; Potency, µM (top dose mostly 45.6 µM), actives largely listed as activators; P43220; HEK293 GLP-1R CRE-luciferase, luminescence, 4-6 h; cells express a hypersensitive GLP-1R form
GLP-1R inv ag = acts as inverse agonist at human GLP-1 receptor; HEK293 GLP-1R CRE-luciferase, luminescence, 24 h; GLP-1R form is constitutively active; Potency, µM (top dose mostly 38.3 µM), actives largely listed as inhibitors; AID 624417; 410,000 tested, 1.6% active; P43220; also: nearly all actives have a fitted effect of over 55% in size
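Readout was luciferase luminescence, measured 12 min after detection reagent at room temperature. Beforehand, GLP-1R reporter HEK293 cells had sat 12 h, then received compounds for 24 hr at 37 deg C.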
Tb PFK inh = inhibitors of T. brucei phosphofructokinase; T. brucei PFK, ADP-Glo luminescence; 330,000 tested, 0.17% active; Potency, µM (titrated, usually from 57.5 µM), most hits filed as inhibitors; O15648; also: nearly all actives have a fitted effect of over 60% in size
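PFK 1.25 nM, F6P 0.5 mM, ATP 0.1 mM, 0.1 M TEA pH 8.0, 5 mM MgCl2, 0.01% Tween20, 0.1% BSA; 45 min RT. ADP-Glo readout. qHTS titration up to 57 uM; curves fitted, compounds curve-classed.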
Tb PGK inh = inhibitors of T. brucei phosphoglycerate kinase | P07378 | PGK/GAPDH coupled, Kinase-Glo luminescence, 60 min | Potency, µM (highest dose often 57.5 µM), most hits filed as inhibitors | 380,000 tested, 0.043% active | AID 602233; also: nearly all actives have a fitted effect of over 60% in size
Target sequence (P07378 whole entry, looked up): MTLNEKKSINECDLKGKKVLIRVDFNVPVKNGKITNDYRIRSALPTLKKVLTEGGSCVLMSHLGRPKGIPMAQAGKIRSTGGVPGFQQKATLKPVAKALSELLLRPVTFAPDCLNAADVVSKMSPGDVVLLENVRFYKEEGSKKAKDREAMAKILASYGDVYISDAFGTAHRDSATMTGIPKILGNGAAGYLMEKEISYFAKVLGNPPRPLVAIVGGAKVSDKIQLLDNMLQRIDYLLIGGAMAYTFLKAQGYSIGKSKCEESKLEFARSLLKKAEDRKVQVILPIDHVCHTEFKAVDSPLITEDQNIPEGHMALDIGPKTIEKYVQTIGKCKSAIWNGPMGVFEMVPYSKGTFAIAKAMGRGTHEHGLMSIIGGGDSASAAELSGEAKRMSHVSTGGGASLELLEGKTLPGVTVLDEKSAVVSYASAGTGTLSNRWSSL
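Recombinant glycosomal PGK reaction used 1,3-bisphosphoglycerate generated in-well by GAPDH (100nM final) in 100mM TEA pH 7.6, 5mM MgCl2, 0.01% Tween-20. After 60 minutes at room temperature, ATP was read by Kinase-Glo Plus luminescence end-point.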
Hits are given with their value; – = inactive; ? = inconclusive; · = no result given. Unless noted, calls follow the shape of the dose curve; as a rule, active = well fitted curve in the direction sought with a large enough effect; inconclusive = small, poorly fitted or top-dose-only effect, or another doubt; inactive = no such curve, though single readings can be large; an effect the other way counts as inactive or inconclusive.

SMILES	Pin1 inhibitor	HEK293 tox	GLP1R ag	GLP-1R inv ag	Tb PFK inh	Tb PGK inh
CCN(CC)C(=O)c1sc2c(c1C)c(=O)n(CCc1ccccc1)c(=O)n2Cc1cccc(Cl)c1	–	–	·	?	·	–
Cc1ccc(NC(=O)C(c2ccccc2)N(C)C)cc1Cl (stereo not given)	–	–	–	5.01µM	–	–
CCCCCCC(O)C/C=C\CCCCCCCC(=O)O (stereo not given)	·	·	–	·	·	·
CCCN(CCC)c1nn2c(=O)c(C(=O)NCc3cc(Br)ccc3OC)cnc2s1	–	–	·	–	·	–
CCCC(CCC)C(N)=O	·	·	–	·	·	·
O=C(CCl)N1CCN2C(=O)c3ccccc3C12c1ccc(Cl)cc1 (stereo not given)	–	–	–	?	–	–
CCOc1ccc(CNC(=O)c2cccc(NC(=O)N3CCSc4ncccc43)c2)cc1OC	–	–	·	–	·	–
Cc1ccc(Cl)cc1N1CCN(CC(=O)Nc2ccc(CN3CCCCC3)cc2)CC1	–	?	–	11µM	–	–
Cc1cccc(C)c1OC(=O)CCN1C(=O)C2C3C=CC(C4CC34)C2C1=O (stereo not given)	–	–	–	7.08µM	–	–
O=C1/C(=C/c2ccc(Cl)cc2)SC(=S)N1CCC(=O)N1CCCCC1CCO (stereo not given)	–	?	–	?	–	–
CN(CCOc1ccc(Br)cc1)CC(O)COc1ccc(C#N)cc1 (stereo not given)	–	–	–	4.47µM	–	–
O=C(c1ccccc1Br)N(Cc1ccccc1)c1ccccc1	–	–	–	8.91µM	–	–
CCOc1ccc(NC(=S)N(Cc2ccc(Cl)cc2)Cc2ccco2)cc1	–	–	–	11µM	–	·
CCN(c1ccccc1)S(=O)(=O)c1cc(C(=O)Nc2ccc(F)c(F)c2)ccc1F	–	?	–	1.41µM	–	–
O=C(CCN1C(=O)C2C3C=CC(C4CC34)C2C1=O)Oc1ccccc1 (stereo not given)	–	–	–	–	–	·
Cc1ccc(Cl)cc1NC(=O)CSCc1cnn(-c2ccccc2)c1-n1cccc1	–	–	·	10µM	·	·
O=C(NC(=S)Nc1ccc(Oc2ccc(Cl)cc2)cc1)c1ccccc1	–	?	–	12.6µM	–	–
COc1cccc(-c2nc(SCC(=O)NC3CCCC3)c(-c3ccc(C)cc3)[nH]2)c1	–	–	·	?	·	–
CCCN(CCC)S(=O)(=O)c1ccc2c(c1)N(CC(=O)NC(C)c1ccccc1)C(=O)CS2 (stereo not given)	?	–	·	?	·	–
Cc1ccc(S(=O)(=O)N(CC(=O)Nc2cccnc2)c2cc(Cl)ccc2C)cc1	?	–	·	10µM	·	–
CC1(C)C2CCC1(C)C(OC(=O)c1ccccc1C(=O)O)C2 (stereo not given)	–	–	–	?	–	–
COc1ccc(C)cc1NC(=O)C1CCN(S(C)(=O)=O)CC1	–	–	–	–	–	–
O=[N+]([O-])c1ccc(N=Nc2ncc[nH]2)cc1	–	5.62µM	–	?	–	–
COc1ccc(NC(=O)N(C)[C@H]2C[C@H]3c4[nH]c5ccc(-c6ccc(OC)cc6)cc5c4CCN3C[C@H]2[C@H](C)O)cc1	·	?	–	7.1µM	·	–
Cc1ccc(Cn2ncc3c(N4CCOCC4)ncnc32)cc1	–	–	–	–	–	–
SMILES	Pin1 inhibitor	HEK293 tox	GLP1R ag	GLP-1R inv ag	Tb PFK inh	Tb PGK inh
CCn1c(SCc2ccccc2C)nc(=O)c2c(C(=O)OC)cc(C3CC3)nc21	–	–	·	?	·	–
CC(C)(C)c1ccc(S(=O)(=O)Nc2ccc(C(O)(C(F)(F)F)C(F)(F)F)cc2)cc1	·	–	–	?	·	·
COc1cccc(NC(=O)c2nn(-c3ccc(C)cc3)c(=O)n(C)c2=O)c1	–	–	·	–	·	–
Cc1cccc(Nc2nc(Nc3cccc(C)c3)nc(N3CCOCC3)n2)c1	–	–	·	4.47µM	·	–
O=S(=O)(c1ccccc1)N(Cc1nc(-c2ccccc2)no1)C1CCCCC1	–	–	–	6.31µM	–	–
COc1ccc(-c2nc3scc(CCNS(=O)(=O)c4cccs4)n3n2)cc1	?	–	·	–	·	–
O=C1c2ccsc2SCCN1Cc1c(Cl)cccc1Cl	–	–	–	2.51µM	–	–
Oc1ccc(CN2CCCCC2)c2cccnc12	–	?	–	–	–	·
O=C1CCCC2=C1C1(CCCC1)N=C(Nc1nc3cc4ccccc4cc3o1)N2	–	·	·	·	·	·
Cc1ccc(C(C)C)cc1-n1nnc(-c2cccc(Cc3ccc4ccccc4c3)c2)c1C(C)O (stereo not given)	·	–	–	3.55µM	·	–
CCOC(=O)c1c(NC(=O)C(C)NCc2ccco2)sc2c1CCC(C)C2 (stereo not given)	?	?	–	4µM	–	–
COc1ccc(CCNC(=O)c2ccc3c(c2)N(Cc2ccc(C)cc2)CCS3)cc1OC	–	–	–	?	–	–
O=S(=O)(NCC(c1ccco1)N1CCCCC1)c1cccc(C(F)(F)F)c1 (stereo not given)	–	–	–	11µM	–	–
COc1cc(/C=N\NC(=O)c2ccc(-c3ccccc3)cc2)ccc1OCC(N)=O	–	–	–	–	–	–
Nc1ccccc1OC1=NS(=O)(=O)c2ccccc21	–	·	·	·	·	·
COc1cccc([C@@H]2Oc3ccc(Br)cc3C(=O)[C@H]2OC(=O)NC2CCCC2)c1	–	–	–	11.2µM	–	–
CC(/C=C/c1ccccc1)=N\NC(N)=S	–	?	–	2.51µM	–	–
NC1(C(=O)O)CSSC1	–	11.2µM	–	?	·	–
CCCS/C(N)=N/N=C/c1cc(C)ccc1O	–	–	?	?	–	–
COc1ccc(OCC(=O)N(Cc2cccc(OC)c2)C2CCS(=O)(=O)C2)cc1 (stereo not given)	–	–	·	–	·	–
CC1CN(Cc2ccccc2)c2ccccc2NC1=S (stereo not given)	–	?	–	11.2µM	–	–
CC(C)Cn1c(N2CCN(CC(=O)Nc3ccc(Cl)cc3)CC2)nc2ccccc21	–	–	–	10µM	–	–
N#Cc1ccc(C(=O)NCC(=O)OC(C(=O)Nc2cc(C(F)(F)F)ccc2Cl)c2ccccc2)cc1 (stereo not given)	–	·	·	·	·	·
COc1cccc(C(=O)NCC(C)(C)SCc2ccc(F)cc2)c1	–	–	–	11.2µM	–	–
O=C(NC1CCCCC1)C(c1cccnc1)N(C(=O)CCl)c1ccccc1Cl (stereo not given)	–	–	–	1.58µM	–	–
CC(=O)NC1=C(Nc2ccc(N(C)C)cc2)C(=O)c2ccccc2C1=O	–	?	–	3.98µM	–	–
CCc1cc2ccccc2nc1SCC(=O)NC1CCCC1	–	–	–	10µM	–	–
